Measurements from PubChem BioAssay (NCI).
The panel holds about 79,000 compounds, 15% with a hit somewhere; the sample as a whole holds those more often. A number with no mark means an inactive call. Activity calls are given as the source filed them. Rule as the data show it: active = growth inhibition above about 70%; inactive = the rest.

Experiment: NCI Yeast Anticancer Drug Screen. Data for the rad50 strain (AID 155);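 also: 0% = growth of vehicle-only cultures of the same strain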
Details: S. cerevisiae rad50 strain growth inhibition; at 50.0 µM; hits give high values
In short: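 Yeast carrying a defined DNA repair defect were exposed to test compounds, and growth was compared with vehicle-treated controls to give percent inhibition.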

Question: For `COC1=CC(O)(CC(N)=O)c2ccccc2C1=O` (stereo not given), which growth inhibition is on record?
Answer: -5.3%

Question: With `[N-]=[N+]=NC(=O)C1C(c2ccccc2)=C1c1ccccc1` as the compound, how does the growth inhibition read?
Answer: 45.5%

Question: With `O=[N+]([O-])c1cc(Cl)ccc1NC(Nc1ccc(Cl)cc1[N+](=O)[O-])C(Cl)(Cl)Cl` as the compound, how does the growth inhibition read?
Answer: 44.5%

Question: Which growth inhibition does the source give for `Nc1nc2sc3ccccc3c(=O)n2n1` here?
Answer: -10.7%

Question: Which growth inhibition does the source give for `CCOC(=O)c1ccc(NC(=O)Nc2cc(Cl)ncn2)cc1` here?
Answer: 10.1%

Question: For `Cc1ccc(S(=O)(=O)NC2C(=O)c3ccccc3C(=O)C2n2ccnc2)cc1` (stereo not given), which growth inhibition is on record?
Answer: 4.85%

Question: Which growth inhibition does the source give for `N=c1c2ccccc2nc2oc3ccc(Cl)cc3n12` here?
Answer: -15.4%

Question: With `Cc1c(-c2ccc(N)cc2)c(=O)oc2cc(O)ccc12` as the compound, how does the growth inhibition read?
Answer: -8.65%

Question: With `CCCc1ccccc1[N+](=O)[O-]` as the compound, how does the growth inhibition read?
Answer: 0.25%

Question: With `Cc1cc2c(c(C(=O)NCC(=O)O)c1)Oc1c(cc(C)cc1C(=O)NCC(=O)O)S2` as the compound, how does the growth inhibition read?
Answer: -17%

Question: For `O=C1NC(=O)[C@H]2C[C@H]3C(=O)NC(=O)[C@H]3[C@@H]12`, which growth inhibition is on record?
Answer: -0.7%

Question: With `OCC(O)COCCCCCCCCCCCCCC1C=CCC1` (stereo not given) as the compound, how does the growth inhibition read?
Answer: -35.8%

Question: For `CCCCN1CCSC1=S`, which growth inhibition is on record?
Answer: 99.5% (active)

Question: With `N=C(/C(=C/c1cccc2ccccc12)c1ccccc1)c1ccccc1` as the compound, how does the growth inhibition read?
Answer: 13.8%

Question: With `COc1ccc2occc2c1` as the compound, how does the growth inhibition read?
Answer: 0%

Question: Which growth inhibition does the source give for `C=CCN1/C(=C(\C#N)c2nc3ccccc3[nH]2)Sc2c1nc[nH]c2=O` here?
Answer: -51.6%

Question: Which growth inhibition does the source give for `Cc1ccc2c(ccc3nnc(C)n32)c1` here?
Answer: 9.15%

Question: Which growth inhibition does the source give for `C=CCN1C(=O)/C(=C/c2ccc(OCC(=O)O)cc2)SC1=S` here?
Answer: 5.7%

Question: For `COc1c2c(cc3c1C1(O)Cc4ccc5c(c4C[N+]1(C)CC3)OCO5)OCO2` (stereo not given), which growth inhibition is on record?
Answer: 10.8%

Question: For `C=C1C(=O)OC2/C=C(\C)CC(O)/C=C(/C)CC(OC(=O)C(O)(CO)C(C)S)C12` (stereo not given), which growth inhibition is on record?
Answer: -14%

Question: For `CNC(=O)c1ccccc1C`, which growth inhibition is on record?
Answer: -1.15%

Question: For `N#CCCCCCCO`, which growth inhibition is on record?
Answer: 14.6%

Question: Which growth inhibition does the source give for `O=C(Nc1nccs1)Nc1cc(F)ccc1F` here?
Answer: 5.7%

Question: With `N#CC(c1ccc(Cl)cc1)c1cccc(C(C#N)c2ccc(Cl)cc2)n1` (stereo not given) as the compound, how does the growth inhibition read?
Answer: 28.9%

Question: With `O=C1NC(=O)C2(CCC(O)C2)c2cc[n+]([O-])cc21` (stereo not given) as the compound, how does the growth inhibition read?
Answer: -8.55%

Question: With `Cn1c(=O)c2c(nc(NCCOC(=S)S)n2C)n(C)c1=O` as the compound, how does the growth inhibition read?
Answer: -44.8%

Question: Which growth inhibition does the source give for `CCCC=Nc1ccccc1` here?
Answer: 8.3%

Question: Which growth inhibition does the source give for `COC(=O)c1c(C)cc(OC)c(C/C=C(\C)CCCc2coc(C=C(C)C)c2)c1OC` here?
Answer: 21%

Question: Which growth inhibition does the source give for `BrC1=C(c2ccccc2)SC(Br)=C(c2ccccc2)S1` here?
Answer: 1.55%

Question: Which growth inhibition does the source give for `Cc1ccc(NC(=O)/C=C2\CONC(c3ccccc3)=N2)cc1` here?
Answer: -10.1%

Question: For `CCOC(=O)NN(C(=O)OCC)C(C(C)=O)c1ccccc1` (stereo not given), which growth inhibition is on record?
Answer: 3.95%

Question: With `O=c1[nH]c(=O)c2ncn(C3OC(CO)C(O)C3O)c2[nH]1.O=c1[nH]c(=O)c2ncn(C3OC(CO)C(O)C3O)c2[nH]1.[NH2-].[NH2-].[Pt+2]` (stereo not given) as the compound, how does the growth inhibition read?
Answer: 3.35%

Question: For `c1ccc(N=c2snc3scc(-c4ccccc4)n23)cc1`, which growth inhibition is on record?
Answer: 28.4%

Question: With `COc1ccc([N+](=O)[O-])c2ncncc12` as the compound, how does the growth inhibition read?
Answer: -14.4%

Question: Which growth inhibition does the source give for `O=[N+]([O-])c1cccc([I+]c2cccc([N+](=O)[O-])c2)c1` here?
Answer: 98.5% (active)

Question: For `O=C(Cc1cccc(CC(=O)c2ccccc2)n1)c1ccccc1`, which growth inhibition is on record?
Answer: 9.25%

Question: With `c1ccc2c(c1)NC1(CCCCC1)S2` as the compound, how does the growth inhibition read?
Answer: 5.35%

Question: Which growth inhibition does the source give for `O=C1OC(c2ccc(O)c(-c3ccccc3)c2)(c2ccc(O)c(-c3ccccc3)c2)c2c(Cl)c(Cl)c(Cl)c(Cl)c21` here?
Answer: -16.4%

Question: Which growth inhibition does the source give for `CC(=O)Oc1c(C)n(C(C)=O)c2cc(Cl)ccc12` here?
Answer: 1.35%

Question: For `CCN(CC)c1ccc2cc(-c3nc4ccccc4n3C)c(=O)oc2c1`, which growth inhibition is on record?
Answer: 14.8%

Experiment: NCI Yeast Anticancer Drug Screen. Data for the mec2-1 strain (AID 157)
Details: S. cerevisiae mec2-1 strain, at 50.0 µM, hits give high values
In short: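 Vehicle-treated cultures served as reference for growth inhibition of compound-exposed mec2-1 yeast.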

Question: With `COC1=CC(O)(CC(N)=O)c2ccccc2C1=O` (stereo not given) as the compound, how does the growth inhibition read?
Answer: -8.65%

Question: With `[N-]=[N+]=NC(=O)C1C(c2ccccc2)=C1c1ccccc1` as the compound, how does the growth inhibition read?
Answer: 6.8%

Question: Which growth inhibition does the source give for `O=[N+]([O-])c1cc(Cl)ccc1NC(Nc1ccc(Cl)cc1[N+](=O)[O-])C(Cl)(Cl)Cl` here?
Answer: 10.1%

Question: Which growth inhibition does the source give for `Nc1nc2sc3ccccc3c(=O)n2n1` here?
Answer: -31.9%

Question: Which growth inhibition does the source give for `CCOC(=O)c1ccc(NC(=O)Nc2cc(Cl)ncn2)cc1` here?
Answer: -6.55%

Question: With `Cc1ccc(S(=O)(=O)NC2C(=O)c3ccccc3C(=O)C2n2ccnc2)cc1` (stereo not given) as the compound, how does the growth inhibition read?
Answer: -1.8%

Question: With `N=c1c2ccccc2nc2oc3ccc(Cl)cc3n12` as the compound, how does the growth inhibition read?
Answer: -32.5%

Question: With `Cc1c(-c2ccc(N)cc2)c(=O)oc2cc(O)ccc12` as the compound, how does the growth inhibition read?
Answer: -11.1%

Question: Which growth inhibition does the source give for `CCCc1ccccc1[N+](=O)[O-]` here?
Answer: -14.9%

Question: For `Cc1cc2c(c(C(=O)NCC(=O)O)c1)Oc1c(cc(C)cc1C(=O)NCC(=O)O)S2`, which growth inhibition is on record?
Answer: 20.1%

Question: For `O=C1NC(=O)[C@H]2C[C@H]3C(=O)NC(=O)[C@H]3[C@@H]12`, which growth inhibition is on record?
Answer: 2.75%

Question: Which growth inhibition does the source give for `OCC(O)COCCCCCCCCCCCCCC1C=CCC1` (stereo not given) here?
Answer: -43.5%

Question: With `CCCCN1CCSC1=S` as the compound, how does the growth inhibition read?
Answer: 99.7% (active)

Question: Which growth inhibition does the source give for `N=C(/C(=C/c1cccc2ccccc12)c1ccccc1)c1ccccc1` here?
Answer: 10.2%

Question: For `COc1ccc2occc2c1`, which growth inhibition is on record?
Answer: -1.55%

Question: With `C=CCN1/C(=C(\C#N)c2nc3ccccc3[nH]2)Sc2c1nc[nH]c2=O` as the compound, how does the growth inhibition read?
Answer: -27.9%

Question: Which growth inhibition does the source give for `Cc1ccc2c(ccc3nnc(C)n32)c1` here?
Answer: 4.05%

Question: With `C=CCN1C(=O)/C(=C/c2ccc(OCC(=O)O)cc2)SC1=S` as the compound, how does the growth inhibition read?
Answer: -11.2%

Question: With `COc1c2c(cc3c1C1(O)Cc4ccc5c(c4C[N+]1(C)CC3)OCO5)OCO2` (stereo not given) as the compound, how does the growth inhibition read?
Answer: 3.05%

Question: With `C=C1C(=O)OC2/C=C(\C)CC(O)/C=C(/C)CC(OC(=O)C(O)(CO)C(C)S)C12` (stereo not given) as the compound, how does the growth inhibition read?
Answer: 6.55%

Question: Which growth inhibition does the source give for `CNC(=O)c1ccccc1C` here?
Answer: -6%

Question: With `N#CCCCCCCO` as the compound, how does the growth inhibition read?
Answer: -20.6%

Question: Which growth inhibition does the source give for `O=C(Nc1nccs1)Nc1cc(F)ccc1F` here?
Answer: 42.5%

Question: For `N#CC(c1ccc(Cl)cc1)c1cccc(C(C#N)c2ccc(Cl)cc2)n1` (stereo not given), which growth inhibition is on record?
Answer: 13.6%

Question: Which growth inhibition does the source give for `O=C1NC(=O)C2(CCC(O)C2)c2cc[n+]([O-])cc21` (stereo not given) here?
Answer: -41.4%

Question: With `Cn1c(=O)c2c(nc(NCCOC(=S)S)n2C)n(C)c1=O` as the compound, how does the growth inhibition read?
Answer: 1.8%

Question: For `CCCC=Nc1ccccc1`, which growth inhibition is on record?
Answer: 3.65%

Question: With `COC(=O)c1c(C)cc(OC)c(C/C=C(\C)CCCc2coc(C=C(C)C)c2)c1OC` as the compound, how does the growth inhibition read?
Answer: 6.55%

Question: For `BrC1=C(c2ccccc2)SC(Br)=C(c2ccccc2)S1`, which growth inhibition is on record?
Answer: 4.45%

Question: With `Cc1ccc(NC(=O)/C=C2\CONC(c3ccccc3)=N2)cc1` as the compound, how does the growth inhibition read?
Answer: -5.7%

Question: For `CCOC(=O)NN(C(=O)OCC)C(C(C)=O)c1ccccc1` (stereo not given), which growth inhibition is on record?
Answer: -3.35%

Question: Which growth inhibition does the source give for `O=c1[nH]c(=O)c2ncn(C3OC(CO)C(O)C3O)c2[nH]1.O=c1[nH]c(=O)c2ncn(C3OC(CO)C(O)C3O)c2[nH]1.[NH2-].[NH2-].[Pt+2]` (stereo not given) here?
Answer: 33.5%

Question: Which growth inhibition does the source give for `c1ccc(N=c2snc3scc(-c4ccccc4)n23)cc1` here?
Answer: 6.95%

Question: For `COc1ccc([N+](=O)[O-])c2ncncc12`, which growth inhibition is on record?
Answer: -12%

Question: Which growth inhibition does the source give for `O=[N+]([O-])c1cccc([I+]c2cccc([N+](=O)[O-])c2)c1` here?
Answer: 95.8% (active)

Question: For `O=C(Cc1cccc(CC(=O)c2ccccc2)n1)c1ccccc1`, which growth inhibition is on record?
Answer: -4.75%

Question: Which growth inhibition does the source give for `c1ccc2c(c1)NC1(CCCCC1)S2` here?
Answer: -13.1%

Question: With `O=C1OC(c2ccc(O)c(-c3ccccc3)c2)(c2ccc(O)c(-c3ccccc3)c2)c2c(Cl)c(Cl)c(Cl)c(Cl)c21` as the compound, how does the growth inhibition read?
Answer: -18.4%

Question: For `CC(=O)Oc1c(C)n(C(C)=O)c2cc(Cl)ccc12`, which growth inhibition is on record?
Answer: -5.55%

Question: For `CCN(CC)c1ccc2cc(-c3nc4ccccc4n3C)c(=O)oc2c1`, which growth inhibition is on record?
Answer: -6%
